MARV entry inh: blocks Marburg virus binding to or entry into cells. AID 540276. Marburg virus pseudotyped entry inhibition, cell reporter. 300,000 compounds, 1.8% hits. Potency, µM (series often up to 37.8 µM), most hits filed as inhibitors; calls by dose curve; tested in HEK293 cells
Shiga inhibitor: blocks Shiga toxin action in Vero cells | Vero cells, Shiga toxin protein synthesis inhibition reporter | inhibition, % at 38.7 µM | 290,000 compounds, 9.2% hits | AID 2315; in the data active means inhibition mostly above about 28%, no sharp cut-off; inactive means mostly below about 43%
LASV entry inh: blocks Lassa virus binding to or entry into cells; Lassa virus pseudotype entry inhibition, cell reporter; Potency, µM (series often up to 37.9 µM), usual class: inhibitors; 300,000 compounds, 1.2% hits; calls by dose curve; tested in HEK293 cells; further: nearly all actives have a fitted effect of over 50% in size
Cycloheximide cs: counter-screen hit for Shiga toxin inhibitors, cycloheximide; 300,000 compounds, 12% hits; AID 2314; cell reporter, cycloheximide protein synthesis inhibition counterscreen; max response, %; in the data active means max response mostly above about 13%, no sharp cut-off; inactive means mostly below about 14%; further: read at 38.3 µM for the half of the compounds with a filed dose
AMA1 RON2 block: inhibitors of Plasmodium falciparum AMA1-RON2 interaction; Potency, µM (doses to about 58.2 µM), usual class: inhibitors; 360,000 compounds, 0.2% hits; AlphaScreen AMA1-biotinylated RON2 peptide binding; active means well fitted inhibition curve with a large enough effect; inconclusive means small, poorly fitted or top-dose-only effect; inactive means no such curve, though single readings can be large or run the other way; further: nearly all actives have a fitted effect of over 45% in size
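AMA1 (3D7) with his tag at 25 nM final met compounds first, then biotinylated RON2 peptide at 25 nM; detection used donor plus acceptor beads, 10 µg/mL apiece, read by AlphaScreen after 30 min at room temperature.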
Large screens that a line does not name were inactive. This is one part of a sample in which hits are shown more often than they occur.

O=C(N/N=C\c1ccncc1)c1ccc(Cl)s1	none
O=C(c1ccccc1)n1c(=S)nc2ccccn21	MARV entry inh inconclusive, Shiga inhibitor 97, Cycloheximide cs 52
CC(Oc1ccc2ccc(=O)oc2c1)C(=O)NC(Cc1c[nH]c2ccc(O)cc12)C(=O)O (stereo not given)	none (no result: MARV entry inh, LASV entry inh)
CCc1ccc(-c2cc(-c3n[nH]c(=S)n3CC)c3ccccc3n2)cc1	Shiga inhibitor 41, LASV entry inh inconclusive, Cycloheximide cs 32 (no result: AMA1 RON2 block)
O=C(O)Cc1sc(Nc2ccccc2)nc1-c1ccc(Cl)cc1	Shiga inhibitor 119, Cycloheximide cs 42
O=[N+]([O-])c1ccc(S(=O)(=O)c2cccc(C(F)(F)F)c2)nc1	MARV entry inh 11µM, LASV entry inh inconclusive (no result: Shiga inhibitor, Cycloheximide cs)
CC(CCc1ccccc1)N1CCN(C)CC1 (stereo not given)	none
CC(C)C[C@H](NC(=O)[C@@H](N)Cc1ccccc1)C(=O)N[C@@H](Cc1ccccc1)C(=O)N[C@@H](CCC(N)=O)C(=O)N1CCC[C@H]1C(=O)N[C@@H](CCC(N)=O)C(=O)N[C@@H](CCCN=C(N)N)C(=O)N[C@@H](Cc1ccccc1)C(N)=O	none (no result: MARV entry inh, LASV entry inh, AMA1 RON2 block)
O=C(Nc1ccc(Cl)c(S(=O)(=O)N2CCOCC2)c1)c1ccc(Cl)nc1	MARV entry inh inconclusive, LASV entry inh inconclusive (no result: Shiga inhibitor, Cycloheximide cs)
CC(=O)c1ccc(OCc2cc(C(=O)N(C)Cc3ccon3)no2)cc1	none
COc1ccc(C(C)=O)cc1COC(=O)Cc1cc(OC)c(OC)c(OC)c1	none
CC(=O)c1c(C)[nH]c(C(=O)OCC(=O)Nc2ccc(Cl)cc2[N+](=O)[O-])c1C	MARV entry inh 6.3µM
O=C(CSc1cccc2cccnc12)N1CCCC1	MARV entry inh inconclusive, Shiga inhibitor 37, LASV entry inh inconclusive, Cycloheximide cs 42
ClC(Cl)(Cl)c1nc2ccccc2n2nncc12	MARV entry inh 4.5µM, LASV entry inh inconclusive
COc1cccc(-c2nc(-c3ccccc3)no2)c1	MARV entry inh inconclusive, Shiga inhibitor 63, LASV entry inh 14µM, Cycloheximide cs 37
O=C(CCCC(=O)N(c1ccc(F)cc1)C(C(=O)NC1CCCC1)c1ccc(O)cc1)Nc1ccccn1 (stereo not given)	MARV entry inh inconclusive
COc1ccc(NC(=O)Nc2nccs2)cc1	Shiga inhibitor 85, Cycloheximide cs 32
O=C1C=CC(=O)C(CNc2ccc(C(=O)OCc3ccccc3)cc2)=C1	MARV entry inh inconclusive, LASV entry inh 11µM (no result: Shiga inhibitor, Cycloheximide cs)
O=C(CN1CCCc2ccccc21)N/N=C/c1ccccc1O	MARV entry inh inconclusive, LASV entry inh inconclusive
Cn1c2ccccc2c(=O)c2ccc(F)cc21	Cycloheximide cs 15.7 (no result: MARV entry inh, LASV entry inh)
CCN(C(=O)c1cc2ccccc2oc1=O)c1cccc(C)c1	Shiga inhibitor 78, LASV entry inh inconclusive, Cycloheximide cs 53
Cc1ccc(-c2nc3cc(NC(=O)C(C)C)ccc3o2)cc1C	MARV entry inh inconclusive, Shiga inhibitor 94.9, LASV entry inh inconclusive, Cycloheximide cs 83.2
CCOc1ccccc1NC1=C(Cl)C(=O)N(c2ccc(OC)cc2)C1=O	none
Cc1ccc2nc(-c3ccc(NC(=O)CSc4ccccc4)cc3)[nH]c2c1	MARV entry inh inconclusive, Shiga inhibitor active, LASV entry inh inconclusive, Cycloheximide cs 33, AMA1 RON2 block inconclusive
CC1CC1C(=O)Nc1nc(-c2ccccn2)cs1 (stereo not given)	Cycloheximide cs 21.6
O=C(N/N=C/c1ccccc1[N+](=O)[O-])c1cnccn1	MARV entry inh inconclusive, Shiga inhibitor 91, LASV entry inh inconclusive, Cycloheximide cs 31
CCN(CC)c1ccc2cc(C=O)c(=O)oc2c1	Cycloheximide cs 24
O=C(NCCCSc1ccccc1)c1cc(Cl)ccc1O	none (no result: MARV entry inh, LASV entry inh)
COC(=O)c1ccc(NC(=O)Nc2ccc(F)cc2)cc1	Shiga inhibitor 107, Cycloheximide cs 26
CC(CCc1ccc(O)cc1)NCCC(c1ccccc1)c1ccccc1 (stereo not given)	MARV entry inh 7.1µM, LASV entry inh inconclusive
COCCOC(=O)c1[nH]c2c(c1C)C(=O)CC(c1ccc(F)cc1)C2 (stereo not given)	none (no result: MARV entry inh, LASV entry inh)
COc1cccc(C(=O)Nc2cc(C)ccc2NC(=O)COc2ccccc2)c1	none
CCCc1nc(-c2ccc(-c3ccc(F)cc3)cc2)no1	Cycloheximide cs 18
O=S(=O)(Nc1cccc(-c2ccc(N3CCCCCC3)nn2)c1)c1ccccc1Cl	Shiga inhibitor 57.7, Cycloheximide cs 33.6 (no result: MARV entry inh, LASV entry inh)
COc1ccc(/C=C/C(=O)c2ccccc2)c(OC)c1	MARV entry inh inconclusive, Shiga inhibitor 74, LASV entry inh inconclusive, Cycloheximide cs 23
O=C(O)CCC(=O)N1CCN(c2ccc(C(=O)c3ccc(F)cc3)cc2)CC1	none
CCOc1ccccc1/C=C(/NC(=O)c1ccccc1)C(=O)NC(C)c1ccccc1 (stereo not given)	none
CCN(CC)Cc1nc2c(c(=O)[nH]1)C(CC)(CC)Cc1ccccc1-2	none (no result: MARV entry inh, LASV entry inh)
CCN(c1ccccc1)S(=O)(=O)c1csc(C(N)=O)c1	none
COc1ccc(C2=NN(C(=O)c3ccccc3)C(c3ccc(OC)c(OC)c3)C2)c(OC(C)=O)c1 (stereo not given)	none (no result: MARV entry inh, LASV entry inh, AMA1 RON2 block)
